Most compounds without a hit are left out; they make up all but 2.4% or so of the library.
D2 PAM-1: Beta-Arrestin HTS for Positive Allosteric Modulators of the Human D2 Dopamine Receptor: Potentiators. actives 0.23% (n = 360,000). DiscoveRx D2 beta-arrestin cells, luminescence, 90 min; 100% = 57 uM dopamine signal. AID 624464, 2012. potentiation, % (test concentration not listed); in the data active means potentiation above about 50%
Target sequence (P14416 whole entry, looked up): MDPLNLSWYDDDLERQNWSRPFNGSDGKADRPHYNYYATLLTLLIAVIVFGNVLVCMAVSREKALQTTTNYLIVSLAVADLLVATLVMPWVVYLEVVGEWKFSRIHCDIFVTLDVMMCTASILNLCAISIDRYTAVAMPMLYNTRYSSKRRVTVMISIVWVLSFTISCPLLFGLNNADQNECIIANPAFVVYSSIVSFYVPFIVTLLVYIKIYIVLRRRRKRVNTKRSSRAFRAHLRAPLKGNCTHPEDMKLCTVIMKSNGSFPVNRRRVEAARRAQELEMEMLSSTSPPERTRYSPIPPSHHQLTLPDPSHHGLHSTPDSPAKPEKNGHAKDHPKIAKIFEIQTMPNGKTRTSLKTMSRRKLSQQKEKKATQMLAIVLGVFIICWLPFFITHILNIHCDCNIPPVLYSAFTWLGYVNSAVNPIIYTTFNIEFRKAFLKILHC
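PathHunter D2 cells, attached overnight at 37 deg C, received compound in DMSO plus dopamine at EC20 (50 nM final) for 90 min at 37 deg C. Beta-arrestin recruitment was read as luminescence after 1 h with detection reagent at ambient temperature.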
D2 antagonist: HTS Assay for Allosteric Antagonists of the Human D2 Dopamine Receptor: Primary Screen for Antagonists. D(2) dopamine receptor (Homo sapiens), P14416. HEK293 TREx D2 cells, calcium flux, dopamine EC80. AID 485344, 2010. actives 2% (n = 340,000). inhibition, % at 10 µM; in the data active means inhibition above about 30%; inactive means below that, where a call was filed; further: 0% is about no effect
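Tetracycline-induced HEK293 TREx cells expressing D2 receptor forced-coupled to calcium signalling, loaded with no-wash calcium dye. Compounds added and calcium flux read 180 s, then dopamine added at EC80 and read a further 180 s.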
D2 ag-1: Beta-Arrestin HTS for Positive Allosteric Modulators of the Human D2 Dopamine Receptor: Agonists | D(2) dopamine receptor (Homo sapiens), P14416 | DiscoveRx PathHunter D2 beta-arrestin, luminescence, 90 min; 100% = 57 uM dopamine signal | activation, % (concentration not given with the values) | actives 0.084% (n = 360,000); in the data active means activation above about 40%
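Agonist mode: compounds alone added to overnight-plated D2 PathHunter cells for 90 min at 37 C, with 57 uM final dopamine (EC100) defining full response. Beta-arrestin recruitment detected by chemiluminescent reagent, read after 1 h at ambient temperature.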
D2 ag-2: HTS Assay for Allosteric Agonists of the Human D2 Dopamine Receptor: Primary Screen for Agonists | HEK293 T-REx D2 cells, calcium flux agonist mode | D(2) dopamine receptor (Homo sapiens), P14416 | AID 485358, 2010 | actives 0.53% (n = 340,000) | activation, % at 2 µM;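 active means activation over 3 SD above normal in the single-dose calcium agonist read, cut at about 30% in these data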; further: 0% is about no effect
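Agonism scored from kinetic calcium signal (1 read/sec, 180 s) following compound pin transfer, after a 10 s baseline. Cells: HEK293 Trex line expressing inducible D2 receptor coupled to calcium, dye-loaded after overnight culture at 30 C.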
D2 PAM-2: HTS Assay for Positive Allosteric Modulators of the Human D2 Dopamine Receptor: Primary Screen for Potentiators. D(2) dopamine receptor (Homo sapiens), P14416. HEK293 T-REx D2, calcium flux, EC20 dopamine potentiation. potentiation, % at 10 µM. actives 0.34% (n = 340,000);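 active means potentiation over 3 SD above the plate norm, cut at about 30% in these data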; further: 0% is about no effect
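Cells plated with tetracycline inducer and held overnight at 30 C; calcium dye loaded 30–90 min at room temperature; baseline taken, compound added and read 180 s; EC20 dopamine then added and read 180 s.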
The depositor's hits bear a star.

Screening CN1C(C(=O)NCCc2cccs2)CC2Cn3c(nc4cc(Cl)c(Cl)cc43)C21 (stereo not given) returned D2 PAM-1 -16.8, D2 antagonist 47.5*, D2 ag-1 2.9, D2 ag-2 0.8 and D2 PAM-2 0.4.
For Cc1cc2ncn(/N=C/c3ccc4c(c3)OCO4)c2cc1C the results were D2 PAM-1 -2.9, D2 antagonist 89.0*, D2 ag-1 -3.4, D2 ag-2 2.0 and D2 PAM-2 -0.6.
For Cc1ccc(NNC(=O)c2cc(C)on2)c(C)c1 the results were D2 PAM-1 -2.1, D2 antagonist -7.9, D2 ag-1 2.1, D2 ag-2 1.1 and D2 PAM-2 7.3.
COc1ccc2c(C)c(CC(=O)NCCc3ccc(Cl)cc3)c(=O)oc2c1C was read as D2 ag-2 -1.2 and D2 PAM-2 -1.4.
COc1ccc(CCC(=O)NCc2nc3cccnc3n2Cc2ccc(F)cc2)cc1 was read as D2 PAM-2 -2.3.
For CCn1c(=O)c(C(=O)NNC(=O)c2cccc(Cl)c2)c(O)c2ccccc21 the results were D2 PAM-1 -2.6, D2 antagonist 11.7, D2 ag-1 4.6, D2 ag-2 17.9 and D2 PAM-2 45.5*.
For C=CCNc1nc(Cl)nc(Nc2ccc(OC)cc2OC)n1 the results were D2 PAM-1 -4.3, D2 antagonist -13.4, D2 ag-1 -1.4, D2 ag-2 0.2 and D2 PAM-2 1.4.
COCc1nc(-c2ccc(-c3ccccc3)nc2OC)no1 was read as D2 PAM-1 -3.8, D2 antagonist 42.3*, D2 ag-1 -1.0, D2 ag-2 0.2 and D2 PAM-2 5.2.
For CCN(CC)CCNC(=O)c1ccc(CSc2nc3ccncc3n2Cc2cccc(F)c2)cc1 the results were D2 ag-2 -0.4 and D2 PAM-2 -3.8.
For COc1ccc(/C=C/C(=O)NCC(=O)N/N=C/c2cc(Br)ccc2OC)cc1 the results were D2 PAM-1 -18.9, D2 antagonist 69.5*, D2 ag-1 2.0, D2 ag-2 0.3 and D2 PAM-2 -17.9.
Screening COc1ccccc1N1CCN(/N=C/c2cccc(OC)c2O)CC1 returned D2 PAM-1 -6.3, D2 antagonist 58.9*, D2 ag-1 -8.9, D2 ag-2 -2.6 and D2 PAM-2 -5.1.
COc1cccc(/C=N/NC(=O)c2cc3c(OC)ccc(OC)c3[nH]2)c1O was read as D2 PAM-1 52.0*, D2 antagonist 8.7, D2 ag-1 -4.2, D2 ag-2 -1.9 and D2 PAM-2 -14.1.
COc1ccc(/C=C2\COc3ccccc3C2=O)cc1OC was read as D2 PAM-1 5.1, D2 antagonist -2.5, D2 ag-1 0.7, D2 ag-2 0.2 and D2 PAM-2 18.2.
Screening CC(=O)c1c(C)[nH]c(C(=O)N(C)CC(=O)Nc2ccc(Cl)c(C(F)(F)F)c2)c1C returned D2 PAM-1 -20.7, D2 antagonist 39.3*, D2 ag-1 -2.3, D2 ag-2 0.2 and D2 PAM-2 -19.3.
Cc1cc(C)c(NC(=O)CN(C)S(=O)(=O)c2ccc3c(c2)n(C)c(=O)c(=O)n3C)c(C)c1 was read as D2 PAM-1 0.7, D2 antagonist 8.4, D2 ag-1 -4.6, D2 ag-2 0.1 and D2 PAM-2 75.5*.
`CCOc1ccc(-c2c(C)nn3c(C)c(C(=O)NCC(C)c4ccccc4)cnc23)cc1OCC` (stereo not given) gave D2 ag-2 1.1 and D2 PAM-2 22.2.
`Cc1nn2c(=O)cc(COC(=O)c3cccc(NC(=O)COc4ccccc4C)c3)nc2s1` gave D2 ag-2 1.0 and D2 PAM-2 2.6.
Screening Cc1cccc(Nc2nc(N)nc(CN3CCN(c4ccccc4F)CC3)n2)c1 returned D2 PAM-1 2.8 and D2 ag-1 5.0.
